GPR151 ag: activators of human GPR151, primary screen, cell-based, PathHunter beta-arrestin, luminescence | hit rate 1% among 650,000 | PathHunter beta-arrestin GPR151 cells | G-protein coupled receptor 151 (Homo sapiens), Q8TDV0 | activation, % at 11.2 µM; in the data active = activation above about 4.9%
TEAD-YAP block: TEAD-YAP interaction inhibition, primary screen, TEAD-YAP interaction inhibitor project, luminescence, HEK-TIYL cells; hit rate 1.4% among 640,000; TEAD-Gal4/YAP UAS-luciferase luminescence; inhibition, % at 9.12 µM; in the data active = inhibition above about 32%
MITF inh: MITF inhibitors, primary screen, biochemical, AlphaScreen, human; Microphthalmia-associated transcription factor (Homo sapiens), O75030; AlphaScreen MITF homodimerization, bead proximity signal; inhibition, % at 2.6 µM; hit rate 0.91% among 650,000; in the data active = inhibition above about 50%
FBW7 activator: FBW7 E3 ligase activators, primary screen, biochemical, AlphaScreen, human. AlphaScreen FBW7–phospho-cyclin E peptide binding, activator screen. F-box/WD repeat-containing protein 7 (Homo sapiens), Q969H0. normalized activity (activation), % at 26.1 µM. hit rate 0.13% among 650,000; in the data active = normalized activity above about 1.9%;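 also: purified mutant Fbw7 with reduced substrate affinity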
Target sequence (Q969H0 whole entry, looked up): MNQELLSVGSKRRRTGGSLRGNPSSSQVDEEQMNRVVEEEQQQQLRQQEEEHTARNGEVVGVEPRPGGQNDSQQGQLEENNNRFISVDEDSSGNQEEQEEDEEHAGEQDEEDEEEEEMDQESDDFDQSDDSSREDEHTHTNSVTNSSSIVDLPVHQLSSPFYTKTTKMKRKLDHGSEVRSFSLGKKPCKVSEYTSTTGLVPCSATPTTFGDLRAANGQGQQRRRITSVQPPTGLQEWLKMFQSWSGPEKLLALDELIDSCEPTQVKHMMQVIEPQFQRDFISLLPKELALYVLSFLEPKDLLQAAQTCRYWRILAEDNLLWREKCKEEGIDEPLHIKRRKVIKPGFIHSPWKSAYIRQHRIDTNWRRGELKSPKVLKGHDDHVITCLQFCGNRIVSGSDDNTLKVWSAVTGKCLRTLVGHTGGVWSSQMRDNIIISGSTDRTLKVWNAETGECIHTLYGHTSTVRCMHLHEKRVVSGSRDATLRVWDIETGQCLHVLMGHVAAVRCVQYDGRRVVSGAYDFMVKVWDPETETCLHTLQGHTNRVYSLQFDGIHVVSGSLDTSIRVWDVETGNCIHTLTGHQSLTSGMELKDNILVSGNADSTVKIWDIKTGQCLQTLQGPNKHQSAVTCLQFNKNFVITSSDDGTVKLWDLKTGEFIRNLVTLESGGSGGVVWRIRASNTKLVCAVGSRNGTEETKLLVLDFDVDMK
GPR151 conf act: GPR151 activators, triplicate retest, confirmation, cell-based, PathHunter beta-arrestin, luminescence | 6,700 tested, under 10 active | activation, % at 11.2 µM | AID 1508609, 2020 | GPR151 PathHunter beta-arrestin cells, 90 min; % of EA-reagent control over plate median | shares compounds with GPR151 ag;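 active = mean percent activation across replicates above the confirmation screen cutoff of 4.91%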
GPR119 ag: GPR119 activators in beta-arrestin cells, counter-screen for GPR151 activator project, cell-based, PathHunter beta-arrestin, luminescence, triplicate | shares compounds with GPR151 ag | 90 min; 0 = compound-well median, 100 = enzyme-acceptor control | activation, % at 11.2 µM | hit rate 0.3% among 6,700 | AID 1508611, 2020;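 active = mean percent activation in the counterscreen above 29.09%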;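 also: counterscreen on off-target GPR119 to flag nonselective hits from the GPR151 activator screen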
Large screens that a line does not name were inactive (follow-up assays come after a bar, where shown); ! = not confirmed by another sample. An excerpt weighted towards active compounds, which were near 3.4% of everything screened.

CC12CC3CC(C1)CC(NC(=O)c1ccc(Cl)cc1Cl)(C3)C2	GPR151 ag 5.0 | GPR151 conf act inactive | GPR119 ag inactive
Cc1oc2cc(O)ccc2c(=O)c1-c1ccccc1Cl	none
COc1ccc(-c2nc3cc(Cl)ccc3o2)cc1OC	GPR151 ag 5.8 | GPR151 conf act inactive | GPR119 ag inactive
Cc1nc2c(C(=O)NC3CCCC(C)C3C)cnn2c(C)c1Cc1cccc(Cl)c1 (configuration not stated)	GPR151 ag 6.5 | GPR151 conf act inactive | GPR119 ag inactive
CC1=CN2C(=O)C(Cc3ccc(Br)cc3)(NC(=O)c3ccccc3)N=C2C=C1 (configuration not stated)	none
COc1ccc(CN2CCSCC2)c(OC)c1	none
CC(C)(C)NC(=O)C(=O)NNC(=O)c1ccc2ccccc2c1	none
O=[N+]([O-])c1cccc(S(=O)(=O)NCc2ccc(F)cc2)c1	GPR151 ag 9.0 | GPR151 conf act inactive | GPR119 ag inactive
Cc1cc(C)cc(NC(=O)C2CCCN2c2nnc(N3CCCC3=O)s2)c1 (configuration not stated)	none
N/C(=N\OC(=O)c1c(F)cccc1F)c1cccc([N+](=O)[O-])c1	none
CC(C)COc1ccc(C(=O)Nc2sc3c(c2C(=O)O)CC(C)(C)OC3)cc1	none
N#Cc1ccc(NC(=O)COC(=O)C2COc3ccccc3O2)cc1 (configuration not stated)	GPR151 ag 7.8 | GPR151 conf act inactive | GPR119 ag inactive
N#CC1=C(S)NC(=O)CC1c1ccc(Br)cc1 (configuration not stated)	none
COC(=O)c1c(C)oc2ccc(N(C(C)=O)S(=O)(=O)c3cc([N+](=O)[O-])ccc3C)cc12	none
O=C1C(N2CCCCC2)=C/C(=N/S(=O)(=O)c2ccccc2)c2ccccc21	none
CCOCCOC(=O)C1=C(C)NC(=O)NC1c1ccc(Cl)cc1 (configuration not stated)	none
COCCNC(=O)C1CCCN(S(=O)(=O)c2c(C)noc2/C=C/c2cccs2)C1 (configuration not stated)	GPR151 ag 5.3 | GPR151 conf act inactive | GPR119 ag inactive
CC(=O)Nc1ccc(NC(=O)c2cccc(N3CCCC3CO)n2)cc1 (configuration not stated)	GPR151 ag 5.6 | GPR151 conf act inactive | GPR119 ag inactive
CCCCNC(=O)/C(=C/c1ccco1)NC(=O)c1ccccc1I	GPR151 ag 9.2 | GPR151 conf act inactive | GPR119 ag inactive
CN(C)CCCOc1nn(Cc2ccccc2)c2ccccc12	GPR151 ag 6.2! | GPR151 conf act inactive | GPR119 ag inactive
CCOc1c(C)cc(S(=O)(=O)NCCCCN2CCOC(c3ccccc3)C2)cc1C (configuration not stated)	GPR151 ag 11 | GPR151 conf act inactive | GPR119 ag inactive
C=CCOC(=O)CCN1C(=O)c2ccccc2C1=O	GPR151 ag 20 | GPR151 conf act inactive | GPR119 ag inactive
COc1ccc(CNC(=S)Nc2ccc(Cl)c(Cl)c2)cc1	none
OC[C@@H]1CCCN1c1ccnc2c(-c3cnn(Cc4ccccc4)c3)cnn12	none
CCCOc1ccccc1/C=C1/C(=O)ON=C1C	GPR151 ag 7.4 | GPR151 conf act inactive | GPR119 ag inactive
Oc1c(Br)cc(Br)cc1/C=N/Nc1ccccn1	none
O=C1CCCC2=C1C(c1ccc(Cl)cc1)NC(=S)N2 (configuration not stated)	none
CSc1cccc(NC(=O)C2C3C=CC4(O3)C2C(=O)N(CCc2ccc(Cl)cc2)C4C(=O)NC2CCCC(C)C2C)c1 (configuration not stated)	none
COc1cccc(CC(=O)Nc2cnn(-c3cccc(C(=O)Nc4ccc(N5CCOCC5)cc4)c3)c2)c1	none
COc1ccc(CNC(=O)CCSC)cc1OC	none
NC(=O)c1cccn1Cc1cccc(Cl)c1	none
CCN(CC)C(=O)C1CCCN(c2nc3ncnc(Nc4ccc(Oc5ccccc5)cc4)c3[nH]2)C1 (configuration not stated)	GPR151 ag 5.8 | GPR151 conf act inactive | GPR119 ag inactive
Cc1ccc(C2=C/C(=C/c3ccc(Cl)cc3Cl)C(=O)O2)c(C)c1	none
CCOc1ccc(-n2nnnc2SCC(=O)N2CCOCC2)cc1	GPR151 ag 5.3 | GPR151 conf act inactive | GPR119 ag inactive
O=C(CN(Cc1ccccc1)S(=O)(=O)c1ccc(F)cc1)Nc1cccc([N+](=O)[O-])c1	none
C=CCN1C(=O)/C(=C\c2cc(Cl)c(O)c(OCC)c2)C(=O)NC1=S	GPR151 ag 7.4 | GPR151 conf act inactive | GPR119 ag inactive
COc1cc(OC)cc(C(=O)NNC(=O)NC2CCCCC2)c1	GPR151 ag 7.3 | GPR151 conf act inactive | GPR119 ag inactive
COc1ccc(NC(=O)CCC(=O)Oc2ccc(C)cc2)cc1	GPR151 ag 16 | GPR151 conf act inactive | GPR119 ag inactive
COCCCNC(=O)CCCc1ccc(OC)c(C)c1	GPR151 ag 13 | GPR151 conf act inactive | GPR119 ag inactive
COc1ccc(Nc2nc(C)cc(C)n2)c(OC)c1	none
Cc1ccc(S(=O)(=O)N2CCn3cccc3C2c2ccc(F)cc2)cc1 (configuration not stated)	none
O=C(CCN1C(=O)C2CCCCC2C1=O)NNc1c(F)c(F)cc(F)c1F (configuration not stated)	GPR151 ag 5.4 | GPR151 conf act inactive | GPR119 ag inactive
CCOc1cc(/C=C2\C(=O)NC(=O)N(c3ccc(Br)c(C)c3)C2=O)ccc1O	GPR151 ag 5.0 | GPR151 conf act inactive | GPR119 ag inactive
CCN(CC)c1ccc(Nc2nc(-c3c(C)nc4ccccn34)cs2)cc1	none
CN(C(=O)c1coc(=O)c2ccccc12)c1ccccc1F	none
CC(=O)Nc1ccccc1Oc1ccc(C(N)=O)cc1[N+](=O)[O-]	none
COc1cccc(CNC(=O)C(NS(=O)(=O)c2cccc3nsnc23)C(C)C)c1 (configuration not stated)	GPR151 ag 7.1 | GPR151 conf act inactive | GPR119 ag inactive
CCN(Cc1ccccc1)C(=O)Cn1c(=O)n(-c2ccc(OC)cc2)c(=O)c2ccccc21	GPR151 ag 7.9 | GPR151 conf act inactive | GPR119 ag inactive
COc1ccc(C(=O)/C=C/Nc2cccc(C)c2)cc1	none
CCC1CCCCN1C(=O)C1=C(C)C(=O)OC12CCC(C)CC2 (configuration not stated)	none
CSc1ccc(CN2CCN(C(=O)c3ccccc3F)CC2)cc1	none
Cc1c(C(=O)NC(=S)Nc2ncccc2O)cccc1[N+](=O)[O-]	GPR151 ag 5.4 | GPR151 conf act inactive | GPR119 ag inactive
CN1CCN(C(=O)c2ccc(-c3nc(NCc4cccc(C(F)(F)F)c4)c4ncn(C5CCCCC5)c4n3)cc2)CC1	GPR151 ag 5.0 | GPR151 conf act inactive | GPR119 ag inactive

Compound activity: PubChem BioAssay, The Scripps Research Institute Molecular Screening Center
